Source: PubChem BioAssay (NCATS)
Inconclusive results are not listed. Where a call stands in place of a potency, no number is given. Active and inactive are the calls of the source. Calls follow the shape of the dose curve; as a rule, active = well fitted inhibition curve with a large enough effect; inconclusive = small, poorly fitted or top-dose-only effect; inactive = flat fitted curve, though single readings scatter.

Columns and labels:
Assay in all cases: qHTS profiling for inhibitors of Plasmodium falciparum proliferation (AID 504749); also: nearly all actives have a fitted effect of over 60% in size
Conditions in all cases: P. falciparum in erythrocytes, SYBR Green DNA, 72 h; series mostly up to 28.7 µM
CP256 = tested on: CP256
Summary of the method: (§1)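 SYBR Green fluorescence (ex 485 nm, em 535 nm) reports parasite DNA after 72 h compound exposure of infected red cells at 0.3% parasitemia, 2.5% hematocrit; signal normalized to 0.29 uM artemisinin and vehicle wells.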

CP260 = tested on: CP260
Summary of the method: as §1

CP262 = tested on: CP262
Summary of the method: as §1

CP265 = tested on: CP265
Summary of the method: as §1

CP268 = tested on: CP268
Summary of the method: as §1

CP269 = tested on: CP269
Summary of the method: as §1

CP286 = tested on: CP286
Summary of the method: as §1

CP291 = tested on: CP291
Summary of the method: as §1

CP297 = tested on: CP297
Summary of the method: as §1

CP305 = tested on: CP305
Summary of the method: as §1

CP315 = tested on: CP315
Summary of the method: as §1

CP325 = tested on: CP325
Summary of the method: as §1

CP329 = tested on: CP329
Summary of the method: as §1

CP335 = tested on: CP335
Summary of the method: as §1

DFO2036 = tested on: DFO2036
Summary of the method: as §1

DIV14 = tested on: DIV14
Summary of the method: as §1

DIV17 = tested on: DIV17
Summary of the method: as §1

DIV30 = tested on: DIV30
Summary of the method: as §1

Dd2 = tested on: Dd2
Summary of the method: as §1

CP266 = tested on: CP266
Summary of the method: as §1
Potency is read from the fitted curve at half-maximal effect.

Compound	Potency (CP256)	Potency (CP260)	Potency (CP262)	Potency (CP265)	Potency (CP268)	Potency (CP269)	Potency (CP286)	Potency (CP291)	Potency (CP297)	Potency (CP305)	Potency (CP315)	Potency (CP325)	Potency (CP329)	Potency (CP335)	Potency (DFO2036)	Potency (DIV14)	Potency (DIV17)	Potency (DIV30)	Potency (Dd2)	Potency (CP266)
O=C(OCCOCCO)c1ccccc1Nc1cccc(C(F)(F)F)c1	inactive	inactive	inactive	inactive	inactive	inactive	inactive	inactive	inactive	inactive	inactive	inactive	inactive	inactive	inactive	inactive	inactive	inactive	inactive	
c1ccc(OCc2ccc(CCCN3CCOCC3)cc2)cc1	inactive	inactive	inactive		inactive	inactive	inactive	inactive	inactive	inactive	inactive	inactive	inactive	inactive	inactive	8.49 µM (active)	6.75 µM (active)			inactive
CCN(CC)C(=O)/C(C#N)=C/c1cc(O)c(O)c([N+](=O)[O-])c1	inactive	inactive	inactive	inactive	inactive	inactive		inactive	inactive	inactive	inactive	inactive	inactive	inactive	inactive	inactive	inactive	inactive	0.447 µM (active)	inactive
C[C@@H](CN(C)C)CN1c2ccccc2Sc2ccccc21	inactive	inactive	inactive	inactive			inactive	inactive	inactive	inactive	inactive	inactive		inactive	inactive					inactive
CC(=O)Oc1ccc(C(c2ccc(OC(C)=O)cc2)c2ccccn2)cc1	inactive	inactive	inactive	inactive	inactive	inactive	inactive		inactive	inactive	inactive	inactive	inactive	inactive	inactive	inactive	inactive	inactive	inactive	inactive
C[C@H](O)C(=O)Nc1c(I)c(C(=O)NC(CO)CO)c(I)c(C(=O)NC(CO)CO)c1I	inactive	inactive	inactive	inactive	inactive	inactive	inactive	inactive	inactive	inactive		inactive	inactive	inactive	inactive	inactive	inactive	inactive	inactive	inactive
COc1cc2c(cc1OC)C(C(C(=O)N(CCc1ccc(OC)c(OC)c1OC)CCc1ccc(OC)c(OC)c1OC)c1ccccc1)=NCC2 (stereo not given)	5.62 µM (active)	3.55 µM (active)	9.53 µM (active)	7.94 µM (active)	13.5 µM (active)	6.75 µM (active)	7.94 µM (active)	15.1 µM (active)	3.38 µM (active)	15.1 µM (active)	13.5 µM (active)	16.9 µM (active)	13.5 µM (active)	5.36 µM (active)	inactive	1.35 µM (active)	1.35 µM (active)	1.35 µM (active)	3.98 µM (active)	
CC(Cc1cccc(C(F)(F)F)c1)NCCOC(=O)c1ccccc1 (stereo not given)	inactive	inactive	inactive	inactive	inactive	inactive	inactive	inactive		inactive	inactive	inactive	inactive	inactive	inactive			inactive		inactive
N[C@H](CO)C(=O)O	inactive	inactive	inactive	inactive		inactive	inactive	inactive	inactive	inactive	inactive	inactive	inactive	inactive	inactive	inactive	inactive	inactive	inactive	inactive
Cc1ccnc(NS(=O)(=O)c2ccc(N)cc2)n1	inactive	inactive	inactive	inactive	inactive	inactive	inactive	inactive	inactive	inactive		inactive	inactive	inactive	inactive	inactive	inactive	inactive	inactive	inactive
CC(C)(Oc1ccc(Cl)cc1)C(=O)O	inactive	inactive	inactive	inactive	inactive	inactive	inactive		inactive		inactive	inactive	inactive		inactive	inactive	inactive	inactive	inactive	inactive
NC(CO)(CO)CO	inactive	inactive	inactive	inactive	inactive	inactive	inactive	inactive		inactive	inactive	inactive	inactive	inactive	inactive	inactive	inactive	inactive	inactive	inactive
CCN1CCCC1=O	inactive	inactive	inactive	inactive	inactive	inactive	inactive	inactive		inactive	inactive	inactive	inactive	inactive	inactive	inactive	inactive	inactive	inactive	inactive
Oc1c(Cl)cc(Cl)cc1Sc1cc(Cl)cc(Cl)c1O	inactive	inactive	inactive	inactive	inactive	inactive	inactive	inactive		inactive	inactive	inactive	inactive	inactive	inactive	inactive	inactive	inactive	inactive	inactive
CCN(CC)C(=O)N1CCN(C)CC1	inactive	inactive	inactive	inactive	inactive	inactive	inactive	inactive	inactive	inactive	inactive	inactive	inactive	inactive	inactive	inactive	inactive	inactive	inactive	
Oc1ccc(Cl)cc1Sc1cc(Cl)ccc1O	inactive	inactive	inactive	inactive	inactive	inactive	inactive	inactive		inactive	inactive	inactive	inactive		inactive				inactive	inactive
COc1ccc(/C=C/C(=O)c2ccc(OC)cc2OC)cc1	2.24 µM (active)	8.91 µM (active)	5.36 µM (active)	5.01 µM (active)	13.5 µM (active)	9.53 µM (active)	10 µM (active)	8.49 µM (active)	8.49 µM (active)	6.01 µM (active)		12 µM (active)		6.75 µM (active)	7.94 µM (active)	10.7 µM (active)	16.9 µM (active)	12 µM (active)	7.08 µM (active)	7.57 µM (active)
O=C1c2ccccc2C(=O)C1c1ccccc1	inactive	inactive	inactive	inactive	inactive	inactive	inactive	inactive	inactive	inactive	inactive	inactive	inactive	inactive	inactive	inactive	inactive	inactive	inactive	
NC(=O)C(=O)N/N=C/c1ccc([N+](=O)[O-])o1	inactive	inactive	inactive	inactive			inactive						15.1 µM (active)	inactive	inactive				inactive	
CCCCCCc1ccc(O)cc1O	inactive	inactive	inactive	inactive	inactive	inactive	inactive	inactive	inactive	inactive	inactive	inactive	inactive	inactive	inactive	inactive	inactive	inactive	inactive	
C[C@@H]1C[C@H]2[C@@H]3CCC4=CC(=O)C=C[C@]4(C)[C@@]3(F)[C@@H](O)C[C@]2(C)[C@H]1C(=O)CO	inactive	inactive	inactive	inactive	inactive	inactive	inactive			inactive	inactive	inactive	inactive	inactive	inactive	13.5 µM (active)			inactive	
Cc1cc(N)c2cc(NC(=O)Nc3ccc4nc(C)cc(N)c4c3)ccc2n1	1.78 µM (active)	5.62 µM (active)	4.78 µM (active)	7.08 µM (active)		2.39 µM (active)	4.47 µM (active)	4.26 µM (active)	4.78 µM (active)	3.79 µM (active)	7.57 µM (active)		1.69 µM (active)	7.57 µM (active)	5.62 µM (active)	13.5 µM (active)	10.7 µM (active)	6.01 µM (active)	0.891 µM (active)	
Cc1c(F)c(N2CCNC(C)C2)cc2c1c(=O)c(C(=O)O)cn2C1CC1 (stereo not given)	inactive	inactive	inactive	inactive	inactive	inactive	inactive	inactive	inactive	inactive	inactive	inactive	inactive	inactive	inactive	inactive	inactive	inactive	inactive	
CN(C)CCCOc1nn(Cc2ccccc2)c2ccccc12	inactive	inactive	inactive			inactive	inactive		inactive	inactive	inactive	inactive	inactive		inactive			inactive		inactive
CN(C)C(=S)SC(=S)N(C)C	10 µM (active)	10 µM (active)	inactive			10.7 µM (active)	11.2 µM (active)			15.1 µM (active)		15.1 µM (active)		8.49 µM (active)	10 µM (active)	13.5 µM (active)		12 µM (active)	7.08 µM (active)	inactive
CCCCOc1cc(C(=O)NCCN(CC)CC)c2ccccc2n1	inactive	inactive		inactive	inactive	inactive	inactive	inactive	inactive	inactive	inactive	inactive	inactive	inactive	inactive		inactive	inactive	inactive	
C=C(CC)C(=O)c1ccc(OCC(=O)O)c(Cl)c1Cl	4.47 µM (active)	8.91 µM (active)		inactive			10 µM (active)		inactive			inactive							11.2 µM (active)	inactive
O=C(N/N=C/c1ccccc1O)c1ccncc1	11.2 µM (active)	5.01 µM (active)					5.01 µM (active)		inactive					6.01 µM (active)	7.94 µM (active)				11.2 µM (active)	
CCN1CCN(c2cc3c(cc2F)c(=O)c(C(=O)O)cn3C2CC2)CC1	inactive		inactive	inactive	inactive	inactive		inactive	inactive		inactive	inactive	inactive		inactive	inactive	inactive	inactive	inactive	inactive
COc1ccc(CCN2CCC(Nc3nc4ccccc4n3Cc3ccc(F)cc3)CC2)cc1	3.55 µM (active)	1 µM (active)		3.98 µM (active)	4.78 µM (active)	4.78 µM (active)	2.51 µM (active)	4.26 µM (active)	5.36 µM (active)	4.26 µM (active)	12 µM (active)	4.26 µM (active)	9.53 µM (active)	3.79 µM (active)	3.55 µM (active)	4.78 µM (active)	4.78 µM (active)	13.5 µM (active)	8.91 µM (active)	
